Experimental findings from PubChem BioAssay are described below.

Records with an inconclusive call do not appear. Active and inactive are the calls of the source.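 How the source made its calls, unless noted: active means GFP response, as percent of the DMSO control, above the screen-wide mean plus 3 SD, about 139; inconclusive means no response measured because the compound's own fluorescence interfered; inactive means the rest.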

Assay [1] can be described thus: yeast TOR pathway RPL19A-GFP modulators, primary screen, cell-based, S. cerevisiae, multiplex flow cytometry (AID 1862; in the data active means percent of DMSO control GFP below about 86%;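 further: lower values mimic rapamycin by blocking the RPL19A rise seen in DMSO cells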). The following applies: S. cerevisiae RPL19A-GFP strain, flow cytometry fluorescence, 3 h; at 10 µM; stronger effect = lower value. A general note: In flow cytometry, cells or beads pass a laser one at a time.
Assay [2] can be described thus: modulators of MEP2-GFP levels in yeast, primary screen, S. cerevisiae, multiplex flow cytometry (AID 1867).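 Further: median GFP channel fluorescence of barcode-gated MEP2-GFP cells measured by flow cytometry.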 The following applies: S. cerevisiae MEP2-GFP strain, 3 h, at 10 µM, stronger effect = higher value, 100% means same as DMSO wells.
Assay [3] is described as follows: modulators of CIT2-GFP expression in yeast, primary screen, S. cerevisiae, GFP fusion, multiplex flow cytometry (AID 1870;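 active means percent response above a set limit, the screen-wide mean plus 3 SD, cut at about 130% in these data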;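 further: barcoded CIT2-GFP strain pooled with four other GFP strains with rapamycin as positive control; median GFP fluorescence per well over plate mean of DMSO wells so 100% = DMSO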). The note with it: 3 h, at 10 µM, stronger effect = higher value.
Assay [4] in a line: modulators of LAP4-GFP expression in yeast, primary screen, S. cerevisiae, multiplex flow cytometry (AID 1873;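 active means GFP signal, as percent of the solvent control, above the screen mean plus 3 SD, about 149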). The note with it: 3 h, at 10 µM, stronger effect = higher value.
A short description of assay [5]: modulators of AGP1-GFP expression in yeast TOR pathway, primary screen, cell-based, multiplex flow cytometry, S. cerevisiae (AID 1887;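 active means GFP signal above the screen-wide mean plus 3 SD, that is over about 124.5% of the solvent control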;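 further: AGP1-GFP fusion strain of S. cerevisiae within a five-strain barcoded multiplex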). The note with it: 3 h, at 10 µM, stronger effect = higher value.
Assay [6] can be described thus: inhibitors of CD8+ T cell-vesicle binding, pilot screen, LFA-1/ICAM-1 modulator project, MLPCN validation set, flow cytometry (AID 2523;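 active means response below a set limit, under 55% cells CD8-positive and vesicle-bound, and CD8 cells' 90th-percentile brightness under 279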;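 on vesicle binding response: mean PE anti-B7-1 fluorescence of CD8+ cells relative to row control; 100% = QL9-loaded vesicles with DMSO vehicle in the same plate row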). The following applies: 2C mouse CD8+ T cells, at 7 µM, stronger effect = lower value; double positive events: measured here: CD8+/vesicle+ event percentage.
Assay [7] has as its target Integrin beta-1 (Homo sapiens) + Integrin alpha-4 (Homo sapiens) (UniProt P13612+P05556). Put plainly: inhibition of HUTS-21 binding to VLA-4, pilot screen, VLA-4 allosteric modulator project, U937 cells, HUTS-21 mAb, flow cytometry, validation set (AID 2674;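 active means inhibition above 50%, about 3 SD of the validation set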;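 further: antibody binding induced by the VLA-4 ligand LDV present at three times its Kd; 0% = LDV ligand with antibody and no compound and 100% = antibody without LDV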). The following applies: HUTS-21 LIBS mAb binding, at 6.7 µM, stronger effect = higher value, binding induced by LDV ligand.

Assay [8] can be described thus: superoxide lowering in aged yeast cells, pilot screen, validation compound set (AID 2706;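 active means superoxide response below 65% of plate, a cut near 3 SD across the whole screen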;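 further: yeast exposed to compound for one week at 30 degrees C before staining; 100% = mean of all compound wells on the same plate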). The following applies: S. cerevisiae aging, superoxide DHE fluorescence; at 10 µM, stronger effect = lower value.
For assay [9], the target named is Beta-adrenergic receptor kinase 1 (Homo sapiens) (UniProt P25098). Put plainly: GRK2 binders displacing RNA aptamer, biochemical, validation, human GRK2, bead flow cytometry (AID 488806;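 active means aptamer binding inhibition above 30%, about 3 SD of noise from non-fluorescent compounds; inactive means inhibition at or below 30%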). The following applies: bead-bound GRK2, FAM-aptamer displacement, at 10 µM, stronger effect = higher value.
Sequence of Beta-adrenergic receptor kinase 1 (Homo sapiens) (P25098 whole entry, looked up): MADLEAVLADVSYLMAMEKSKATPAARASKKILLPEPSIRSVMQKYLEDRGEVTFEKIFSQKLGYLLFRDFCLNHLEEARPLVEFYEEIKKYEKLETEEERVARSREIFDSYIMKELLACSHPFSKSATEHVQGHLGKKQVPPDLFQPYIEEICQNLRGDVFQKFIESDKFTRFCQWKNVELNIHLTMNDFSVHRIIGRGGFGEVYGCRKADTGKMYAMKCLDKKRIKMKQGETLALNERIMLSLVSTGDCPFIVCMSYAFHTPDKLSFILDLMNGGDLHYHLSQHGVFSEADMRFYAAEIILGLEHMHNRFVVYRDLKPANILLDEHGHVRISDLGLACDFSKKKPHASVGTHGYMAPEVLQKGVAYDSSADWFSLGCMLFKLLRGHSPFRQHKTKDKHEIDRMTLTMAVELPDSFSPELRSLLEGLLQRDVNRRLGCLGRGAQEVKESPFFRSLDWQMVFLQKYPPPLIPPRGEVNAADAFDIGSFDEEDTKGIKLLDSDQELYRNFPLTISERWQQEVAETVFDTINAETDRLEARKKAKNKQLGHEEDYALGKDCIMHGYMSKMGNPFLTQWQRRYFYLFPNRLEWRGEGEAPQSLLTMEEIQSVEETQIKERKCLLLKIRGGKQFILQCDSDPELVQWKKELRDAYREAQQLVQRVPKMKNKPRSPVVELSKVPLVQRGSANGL
Assay [10] concerns the target AP-2 complex subunit beta (Homo sapiens) (UniProt P63010). Nature of the assay: inhibitors of arrestin peptide binding to AP2, pilot screen, biochemical, validation set, GST-AP2 beads, flow cytometry (AID 504541;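 active means inhibition above 54%, about 3 SD of non-fluorescent compounds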;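 further: AP2 carries R879A mutation and is captured from E. coli lysate; bead-bound FITC arrestin peptide fluorescence measuring arrestin peptide binding to AP2; 0% = DMSO wells and 100% = excess unlabeled arrestin peptide control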). The note with it: FITC arrestin peptide, at 10 µM, stronger effect = higher value, AP2 beta2 appendage fragment, R879A mutant.
A short description of assay [11]: yeast V-ATPase proton transport modulators, S. cerevisiae, pHLuorin, HTS validation (AID 504600; in the data active means response above about 15%;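 further: plate controls were DMSO for no effect and reference compound for full effect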). The following applies: S. cerevisiae pHLuorin cytosolic pH, at 10 µM, stronger effect = higher value.
In assay [12] the test system is anti-desmoglein-3 scFv antibody binding to human DSG3. Nature of the assay: inhibitors of anti-DSG3 scFv binding to DSG3, pilot screen, biochemical, validation compound set, bead-based, flow cytometry (AID 588368;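 active means binding below the plate cutoff, the plate median minus 3 SD, with a reading above zero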;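 further: signal is the median channel fluorescence of bead-bound GFP antibody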). The following applies: Protein G beads, DSG3-Fc, scFv-GFP binding, at 10 µM, stronger effect = lower value.
Assay [13] in a line: inhibitors of fungal efflux pumps CDR1, CDR2, MDR1, pilot screen, validation compound set, multiplex, phenotypic (AID 588506;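 active means efflux inhibition above 0.42, the validation set average plus 4 SD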;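 further: Nile Red retained in cells so higher fluorescence means more efflux inhibition; 0 = negative control wells and 1 = enniatin B 25 µM full block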). The following applies: S. cerevisiae pump-expressing triplex, Nile Red efflux flow cytometry; at 10 µM; stronger effect = higher value; the pumps come from Candida albicans.
Assay [14] addresses ATP-binding cassette sub-family B member 6 (Homo sapiens) (UniProt Q9NP58). Put plainly: ABCB6 transporter inhibitors, pilot screen, K562-ABCB6 cells, flow cytometry, validation set (AID 588550;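 active means inhibition above the screen-wide mean plus 3 SD, about 51%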;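 further: 0% = DMSO wells and 100% = benzethonium chloride 70 µM positive control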). The following applies: K562-ABCB6 porphyrin accumulation, 1 h, at 10 µM, stronger effect = higher value.
Assay [15] is described as follows: promoters of myeloid differentiation in arrested cells, primary screen, cell-based, GFP/MAC1 double positive, flow cytometry, validation set (AID 588685;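 active means differentiation response of at least 50%, scaled between solvent and reference control, from cells with both markers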;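 further: compound exposure lasts four days before antibody staining and flow analysis; 0% = DMSO wells and 100% = 5 µM fulvestrant positive control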). The note with it: ER-HoxA9 marrow cells, stronger effect = higher value, normalized: vehicle 0, fulvestrant 100.

Sequence of ATP-binding cassette sub-family B member 6 (Homo sapiens) (Q9NP58 whole entry, looked up): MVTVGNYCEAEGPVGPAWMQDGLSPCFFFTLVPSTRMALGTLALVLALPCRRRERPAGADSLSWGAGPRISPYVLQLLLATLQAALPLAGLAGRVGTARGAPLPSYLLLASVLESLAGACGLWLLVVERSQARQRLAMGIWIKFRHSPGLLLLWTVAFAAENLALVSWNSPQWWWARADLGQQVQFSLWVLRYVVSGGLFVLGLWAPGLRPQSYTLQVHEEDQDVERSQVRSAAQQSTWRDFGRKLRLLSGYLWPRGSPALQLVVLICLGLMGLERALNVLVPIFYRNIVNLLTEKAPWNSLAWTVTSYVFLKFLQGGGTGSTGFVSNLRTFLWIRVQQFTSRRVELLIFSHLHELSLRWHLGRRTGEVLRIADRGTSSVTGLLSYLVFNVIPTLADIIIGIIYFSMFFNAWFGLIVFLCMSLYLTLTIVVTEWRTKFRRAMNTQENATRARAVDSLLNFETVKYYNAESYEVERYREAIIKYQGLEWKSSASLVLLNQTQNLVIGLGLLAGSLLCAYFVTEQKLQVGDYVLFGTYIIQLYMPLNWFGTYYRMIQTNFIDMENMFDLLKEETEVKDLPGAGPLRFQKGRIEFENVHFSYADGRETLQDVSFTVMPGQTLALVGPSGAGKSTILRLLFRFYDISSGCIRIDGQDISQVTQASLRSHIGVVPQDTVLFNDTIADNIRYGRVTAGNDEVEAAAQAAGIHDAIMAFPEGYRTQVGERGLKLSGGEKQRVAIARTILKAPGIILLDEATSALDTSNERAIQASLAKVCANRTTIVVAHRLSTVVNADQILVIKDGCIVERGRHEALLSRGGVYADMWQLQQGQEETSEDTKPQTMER
Sequence of AP-2 complex subunit beta (Homo sapiens) (P63010 whole entry, looked up, the tested form may be a part, one chain of several): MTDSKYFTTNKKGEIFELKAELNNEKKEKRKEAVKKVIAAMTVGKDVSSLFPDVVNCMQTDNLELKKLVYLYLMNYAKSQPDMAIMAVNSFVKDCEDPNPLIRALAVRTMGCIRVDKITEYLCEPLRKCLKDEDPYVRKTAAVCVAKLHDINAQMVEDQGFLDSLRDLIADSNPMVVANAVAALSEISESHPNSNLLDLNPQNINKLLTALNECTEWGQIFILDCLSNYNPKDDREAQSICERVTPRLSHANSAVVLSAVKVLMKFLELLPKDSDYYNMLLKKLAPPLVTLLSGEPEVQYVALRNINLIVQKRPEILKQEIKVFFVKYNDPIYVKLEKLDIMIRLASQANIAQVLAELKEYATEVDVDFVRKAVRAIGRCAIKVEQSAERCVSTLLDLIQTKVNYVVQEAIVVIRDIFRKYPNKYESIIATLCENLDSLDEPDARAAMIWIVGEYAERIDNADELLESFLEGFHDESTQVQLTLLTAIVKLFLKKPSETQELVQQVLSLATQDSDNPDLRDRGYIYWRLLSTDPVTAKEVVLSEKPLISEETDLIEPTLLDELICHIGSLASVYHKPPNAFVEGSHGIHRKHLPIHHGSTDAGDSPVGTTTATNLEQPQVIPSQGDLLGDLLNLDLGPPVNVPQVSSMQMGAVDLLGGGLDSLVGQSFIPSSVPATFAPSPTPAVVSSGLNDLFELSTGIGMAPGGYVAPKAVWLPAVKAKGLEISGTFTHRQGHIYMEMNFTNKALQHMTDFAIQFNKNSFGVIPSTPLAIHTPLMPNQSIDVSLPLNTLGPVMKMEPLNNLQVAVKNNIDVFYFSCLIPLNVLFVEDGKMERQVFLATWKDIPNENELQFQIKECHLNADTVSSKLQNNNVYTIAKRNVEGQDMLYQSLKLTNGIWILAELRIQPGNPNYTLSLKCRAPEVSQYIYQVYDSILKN
Sequence of Integrin beta-1 (Homo sapiens) + Integrin alpha-4 (Homo sapiens) (P05556 whole entry, looked up): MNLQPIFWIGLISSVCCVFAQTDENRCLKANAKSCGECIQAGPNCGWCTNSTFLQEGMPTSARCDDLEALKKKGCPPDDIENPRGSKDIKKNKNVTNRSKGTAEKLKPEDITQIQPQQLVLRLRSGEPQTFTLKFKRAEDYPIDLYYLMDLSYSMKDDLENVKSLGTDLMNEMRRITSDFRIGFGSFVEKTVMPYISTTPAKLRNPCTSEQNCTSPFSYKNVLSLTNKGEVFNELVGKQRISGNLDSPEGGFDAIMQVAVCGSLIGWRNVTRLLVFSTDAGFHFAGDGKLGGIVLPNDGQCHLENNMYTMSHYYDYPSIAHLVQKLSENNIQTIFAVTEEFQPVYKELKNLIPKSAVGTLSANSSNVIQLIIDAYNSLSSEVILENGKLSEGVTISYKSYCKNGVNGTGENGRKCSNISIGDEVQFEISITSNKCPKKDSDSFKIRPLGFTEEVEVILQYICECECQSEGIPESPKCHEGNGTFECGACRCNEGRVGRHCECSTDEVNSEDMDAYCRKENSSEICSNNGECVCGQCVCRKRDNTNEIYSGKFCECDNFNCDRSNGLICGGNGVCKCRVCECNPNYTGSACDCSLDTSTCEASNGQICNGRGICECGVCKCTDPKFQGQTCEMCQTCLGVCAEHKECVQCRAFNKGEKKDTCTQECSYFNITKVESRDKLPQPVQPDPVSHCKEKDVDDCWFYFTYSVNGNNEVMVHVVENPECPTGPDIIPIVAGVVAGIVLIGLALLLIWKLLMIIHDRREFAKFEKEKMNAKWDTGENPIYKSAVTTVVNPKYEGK
Sequence of Integrin beta-1 (Homo sapiens) + Integrin alpha-4 (Homo sapiens) (P13612 whole entry, looked up): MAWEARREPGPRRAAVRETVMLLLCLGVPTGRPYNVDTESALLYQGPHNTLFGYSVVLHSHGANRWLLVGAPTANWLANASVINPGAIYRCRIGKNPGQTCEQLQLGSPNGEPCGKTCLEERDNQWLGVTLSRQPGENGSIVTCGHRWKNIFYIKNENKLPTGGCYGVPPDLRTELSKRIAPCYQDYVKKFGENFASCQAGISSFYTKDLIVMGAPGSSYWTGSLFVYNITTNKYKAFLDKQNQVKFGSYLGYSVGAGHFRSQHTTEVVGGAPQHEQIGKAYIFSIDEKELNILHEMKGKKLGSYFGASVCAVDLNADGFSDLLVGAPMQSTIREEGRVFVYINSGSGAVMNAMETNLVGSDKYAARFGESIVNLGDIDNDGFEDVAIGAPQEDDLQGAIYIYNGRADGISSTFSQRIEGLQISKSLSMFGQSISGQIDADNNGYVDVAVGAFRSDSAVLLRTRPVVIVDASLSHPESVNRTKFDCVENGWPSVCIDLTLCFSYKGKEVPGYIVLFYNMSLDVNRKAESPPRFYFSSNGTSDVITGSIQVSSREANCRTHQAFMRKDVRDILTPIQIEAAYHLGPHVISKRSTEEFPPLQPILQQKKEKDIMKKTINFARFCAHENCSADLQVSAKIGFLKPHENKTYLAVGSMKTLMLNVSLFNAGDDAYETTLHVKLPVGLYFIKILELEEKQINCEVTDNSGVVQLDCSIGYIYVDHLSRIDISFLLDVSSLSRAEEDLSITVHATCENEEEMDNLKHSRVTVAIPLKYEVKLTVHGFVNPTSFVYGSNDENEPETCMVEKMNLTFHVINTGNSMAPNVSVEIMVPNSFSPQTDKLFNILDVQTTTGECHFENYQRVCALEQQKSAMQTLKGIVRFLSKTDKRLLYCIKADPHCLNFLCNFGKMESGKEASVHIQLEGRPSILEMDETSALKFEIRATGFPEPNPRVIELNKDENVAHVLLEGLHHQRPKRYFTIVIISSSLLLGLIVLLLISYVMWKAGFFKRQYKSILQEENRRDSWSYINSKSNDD

With `Cn1nc(-c2ccccn2)nc2c(=O)n(C)c(=O)nc1-2`, the percent of DMSO control GFP in [1] is 103% (inactive). Moreover, the GFP response vs DMSO in [2] is 98.9% (inactive); in [4], 105% (inactive). The percent response of DMSO control in [3] is 110% (inactive). Further, the GFP response, % of DMSO in assay [5] is 105% (inactive). The compound further showed a double positive events in [6] of 59.4%. In [6], the vesicle binding response is 165% (inactive). In addition, the inhibition (commonly the change of the read-out against control, counted positive when it falls) in assay [7] was -40.4% (inactive); in assay [10], 17.4% (inactive); in assay [14] it was -1% (inactive). Moreover, the superoxide response (% of plate) in [8] is 107% (inactive). In addition, the aptamer binding inhibition in assay [9] is 61% (active). In addition, the response in [11] was -11.7% (inactive). Besides, the binding (% of control) in assay [12] is 94.9% (inactive). For the same compound, the efflux inhibition (fraction of control) in assay [13] is -0.12 (inactive). Also, in [15], the differentiation response was -22.8% (inactive).

For `COC(=O)CN1CC(=O)N(c2ccccc2)C1=S`, in assay [1], the percent of DMSO control GFP was 101% (inactive). Also, the results for the GFP response vs DMSO in [2] and in [4] were 106% (inactive) and 100% (inactive), respectively. Also, the percent response of DMSO control in [3] is 97.9% (inactive). Besides, the GFP response, % of DMSO in assay [5] was 95.8% (inactive). The double positive events in assay [6] stood at 59.2%. For the same compound, the vesicle binding response in [6] is 171% (inactive). Moreover, the inhibition in assay [7] is 6.29% (inactive); in assay [10], 9.42% (inactive); in [14] it was -19% (inactive). Also, the superoxide response (% of plate) in assay [8] was 97.2% (inactive). Moreover, the aptamer binding inhibition in assay [9] was 1% (inactive). Moreover, in assay [11], the response is 4.12% (inactive). Besides, the binding (% of control) in [12] was 106% (inactive). The efflux inhibition (fraction of control) in [13] was 0.22 (inactive). In addition, the differentiation response in [15] was 6.26% (inactive).

With `CCc1c(C)c2ccc(OCC(=O)OC(C)C)c(C)c2oc1=O`, the percent of DMSO control GFP in assay [1] is 98.1% (inactive). Also, the GFP response vs DMSO in [2] was 96.9% (inactive); in assay [4], 89.3% (inactive). Moreover, the percent response of DMSO control in [3] was 93% (inactive). Further, the GFP response, % of DMSO in assay [5] was 88.5% (inactive). The double positive events in [6] turned out to be 57.1%. The vesicle binding response in assay [6] is 142% (inactive). The inhibition is 7.22% (inactive) in [7], 19.5% (inactive) in assay [10] and 8% (inactive) in [14]. Besides, the superoxide response (% of plate) in assay [8] is 101% (inactive). In [9], the aptamer binding inhibition was -3% (inactive). Further, the response in [11] was 3.44% (inactive). The binding (% of control) in assay [12] is 101% (inactive). Further, the efflux inhibition (fraction of control) in [13] is 0.29 (inactive). For the same compound, in [15], the differentiation response was -18% (inactive).

Regarding `CCOC(=O)c1cnc2ccccc2c1NCCO`, in assay [1], the percent of DMSO control GFP was 108% (inactive). The GFP response vs DMSO in assay [2] was 99.9% (inactive); in [4], 102% (inactive). The percent response of DMSO control in assay [3] is 109% (inactive). For the same compound, the GFP response, % of DMSO in assay [5] is 103% (inactive). Also, the double positive events in [6] was determined as 61.1%. Further, the vesicle binding response in assay [6] is 186% (inactive). In addition, the inhibition in assay [7] is 1.62% (inactive); in assay [10], -2.19% (inactive); in assay [14], 7% (inactive). Further, the superoxide response (% of plate) in assay [8] is 98.1% (inactive). Also, the aptamer binding inhibition in [9] is 0% (inactive). Also, in assay [11], the response was 5.12% (inactive). In assay [12], the binding (% of control) was 99.8% (inactive). Also, in [13], the efflux inhibition (fraction of control) was -0.12 (inactive). For the same compound, the differentiation response in assay [15] was -18% (inactive).

In the case of `COc1cccc(CN2CCN(C(=O)c3ccc(-c4ccccc4)cc3)CC2)c1`, the percent of DMSO control GFP in [1] was 99.1% (inactive). In addition, the GFP response vs DMSO is 103% (inactive) in assay [2] and 113% (inactive) in [4]. In [3], the percent response of DMSO control is 103% (inactive). Moreover, in assay [5], the GFP response, % of DMSO was 98.8% (inactive). The compound also showed a double positive events in assay [6] of 52.5%. In [6], the vesicle binding response was 189% (inactive). For the same compound, the inhibition was -6.77% (inactive) in [7], -7.96% (inactive) in [10] and 7% (inactive) in assay [14]. In addition, the superoxide response (% of plate) in [8] is 87.9% (inactive). Further, in [9], the aptamer binding inhibition is 2% (inactive). Besides, the response in [11] is 5.01% (inactive). For the same compound, the binding (% of control) in assay [12] is 99.5% (inactive). Besides, the efflux inhibition (fraction of control) in assay [13] is 0.22 (inactive). In addition, the differentiation response in assay [15] is 4.64% (inactive).
